Laboratory results published in PubChem BioAssay (NCATS).
Results filed as inconclusive are left out. Values without a mark were called inactive. The source made the active and inactive calls. The call rests on the fitted dose curve; in most records, active means well fitted cell-killing curve with a large enough effect; inconclusive means small, poorly fitted or top-dose-only effect, or effect the other way; inactive means no such curve, though single readings can be large or run the other way.

test: Viability qHTS for spleen associated tyrosine kinase inhibitor (SYKi) drug resistant MV4-11 cells (AID 1963824); details: SYKi-resistant MV4-11 viability, CellTiter-Glo, 72 h; series mostly up to 45 µM; viability, % of control: at the top concentration; further: nearly all actives have a fitted effect of over 35% in size
Summary of the method: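 CellTiter-Glo luminescence, read 10 min after reagent addition, reports viability after a 72 hr compound exposure. Cells are an MV4-11 line made resistant to SYK inhibition, seeded at 500 per well onto compound-containing plates.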
Potency means the concentration at half of the fitted maximal effect.

Row | Structure (SMILES) | Potency | viability, % of control
1 | Cc1ccc([C@@H]2CC=C(C(=O)O)[C@H](c3ccc(C(C)(C)C)cc3)N2S(=O)(=O)c2ccc(C)cc2)cc1 | 16.4 µM (active) | –
2 | C[C@@H]1O[C@@H](O[C@H]2[C@H](OC(=O)[C@]34CCC(C)(C)C[C@H]3C3=CCC5[C@@]6(C)C[C@H](O)[C@H](O[C@@H]7O[C@H](CO)[C@@H](O)[C@H](O)[C@H]7O)[C@](CO)(C(=O)O)C6CC[C@@]5(C)[C@]3(C)C[C@H]4O)OC[C@H](O)[C@@H]2O)[C@H](O)[C@H](O)[C@H]1O[C@@H]1OC[C@@H](O)[C@H](O[C@@H]2OC[C@](O)(CO)[C@H]2O)[C@H]1O (stereo partly drawn) | 0.776 µM (active) | –
3 | COc1ccccc1Oc1c(NS(=O)(=O)c2ccc(C)cn2)nc(-c2ccncc2)nc1OC | – | 79.1%
4 | Cc1noc(-c2ccc(-c3ccc(CC(=O)O)cc3)cc2)c1NC(=O)O[C@H](C)c1ccccc1Cl | 20.6 µM (active) | –
5 | CC(=O)O[C@H]1C(=O)[C@@]2(C)[C@H]([C@H](OC(=O)c3ccccc3)[C@]3(O)C[C@H](OC(=O)[C@H](O)[C@@H](NC(=O)c4ccccc4)c4ccccc4)C(C)=C1C3(C)C)[C@]1(OC(C)=O)CO[C@@H]1C[C@@H]2O | 0.0044 µM (active) | –
6 | Cc1ccc(Cc2c(C)nc3nc(SCC(=O)NCCN4CCNCC4)nn3c2C)cc1 | – | 78%
7 | C=CC(=O)Nc1cccc(CN2C(=O)N(c3c(Cl)c(OC)cc(OC)c3Cl)Cc3cnc(NCCCCN(CC)CC)nc32)c1 | 3.66 µM (active) | –
8 | Cc1cc(-c2cnn3c(NCC4CC(C)(O)C4)cc(Oc4cccnc4)nc23)ccc1C(=O)NC1CC1 (stereo not drawn) | 0.118 µM (active) | –
